The text below walks through data of PubChem BioAssay AID540335 (Broad Institute, 2011).

Screen size: about 1,300 compounds; about 270 (21%) were called active. These entries were drawn from the full list. Results with a measured potency or affinity are listed apart. A number with no mark means an inactive call.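 Rule for the calls: active = dose-dependent rise or fall in viability, either side of zero, with half-maximal concentration at or below a set limit; inconclusive = flat curve at 30 to 70% viability loss, or poor fit; inactive = flat within 30% either way, or potency beyond limit.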

The assay is described as follows: proliferation inhibition in MITF-low A375 cells – cell-based, cherry-pick samples, set 2, counter-screen for MITF modulator project, dose response (AID 540335).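 Note: A375 human melanoma cells which do not depend on MITF; 0% = median of neutral control wells and 100% = double that signal.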 As to conditions: CellTiter-Glo ATP luminescence, 24 h; series mostly up to 35 µM; activity change, negative = decreased viability: at the top concentration.
In the case of `CCn1c(=O)c([N+](=O)[O-])c(Cl)c2ccccc21`, the “activity change, negative = decreased viability” value was 5.11%.
Under `COc1ccc(C(=O)/C=C/C(=O)N(CC(=O)NC2CCCCC2)Cc2cccs2)c(O)c1` stands -2.13%; under `Cc1cnc(NC(=O)c2nn(C)cc2[N+](=O)[O-])s1`, 0.417%.
Under `Cn1cc(C(=O)N/N=C/c2c(O)ccc3ccccc23)ccc1=O` stands -38.1%; under `O=C(CSCC(=O)Nc1ccccc1)N/N=C/c1c(O)ccc2ccccc12`, -31.7%.
On to `CCc1ccccc1NC(=O)CN(C)C(=O)Cn1ncc(Cl)c(Cl)c1=O`, for which the “activity change, negative = decreased viability” value was 80.5%.
On to `COC(=O)c1ccc2c(c1O)C(=O)c1ccccc1C2=O`, for which the “activity change, negative = decreased viability” value was -37.2%.
As for `CC(=O)N(C)C1=C(N2CCOCC2)C(=O)c2ccccc2C1=O`, the “activity change, negative = decreased viability” value was -38%.
For `CCN(CC)CCNC(=O)c1ccc(NC(=O)c2cn(-c3ccccc3)nc2-c2cccs2)cc1` the value was -38.3%; for `CCS(=O)(=O)c1ccc(N=Nc2ccc(O)c3ncccc23)c(OC)c1`, -34%; for `O=[N+]([O-])c1ccc(-n2nnnc2-c2ccccc2)c([N+](=O)[O-])c1`, 2.45%.
Under `CCN1CCN(c2ccc(S(=O)(=O)N3CCCCC3)cc2NC(=O)/C=C/c2cccc(OC)c2OC)CC1` stands -14.7%.
For `CCN1CCN(c2ccc(S(=O)(=O)N3CCCCC3)cc2NC(=O)/C=C/c2ccc([N+](=O)[O-])cc2)CC1` the value was -9.5%; for `O=C(N/N=C/c1ccc([N+](=O)[O-])s1)C(O)c1ccccc1` (configuration not stated), -11.8%.
Regarding `CC(/C=N/NC(=O)c1cc(-c2ccncc2)nc2ccccc12)=C\c1ccco1`, the “activity change, negative = decreased viability” value is 14.4%.
Under `O=C1C(Nc2ccccc2)=C(N2CCCCC2)C(=O)c2ccccc21` stands -22.7%; under `CN1CCN(C2=C(NS(=O)(=O)c3ccccc3)C(=O)c3ccccc3C2=O)CC1`, -10%.
Under `CCN1c2ccccc2NC2C1C(C(C)=O)C(=O)N2c1ccc(Cl)cc1` (configuration not stated) stands -2.02%; under `C=CCNC1=C(Cl)C(=O)c2ccccc2C1=O`, -14.5%.
For `COC1=C(Nc2ccc(O)cc2)C(=O)c2ccccc2C1=O` the value was -34.3%.
As to `COC1=C(Nc2ccccc2)C(=O)c2ccccc2C1=O`, the “activity change, negative = decreased viability” value was -20.6%.
For `O=C(NC1=C(Nc2ccc(Cl)cc2)C(=O)c2ccccc2C1=O)c1ccccc1` the value was -34.3%; for `CCNC1=C(Cl)C(=O)c2ccccc2C1=O`, -23.1%; for `CCc1ccc(NC2=CC(=O)C(=O)c3ccccc32)cc1`, -32.6%.
Under `COc1ccc(C(=O)/C=C/C(=O)N(CC(=O)NC2CCCCC2)CC2CCCO2)c(O)c1` (configuration not stated) stands -33.5%; under `CC1=NNC(=O)/C1=C\c1cn(-c2ccccc2)nc1-c1ccc(F)cc1`, -11.5%; under `Cc1ccc(-c2c[n+](Cc3ccc(Cl)c(Cl)c3)c3n2CCC3)cc1`, -14.8%.
As for `COc1cc(/C=C/C(=O)c2ccc3c(c2)OCCO3)cc(Br)c1OCC(=O)N(C)C`, the “activity change, negative = decreased viability” value is 107%.
Under `O=C(/C=C\c1ccccc1)NCC(=O)N/N=C/c1ccc(O)cc1O` stands -16.7%.
Under `CC1CCN(CC(CS(=O)(=O)c2ccc([N+](=O)[O-])cc2)N2CCC(C)CC2)CC1` (configuration not stated) stands 5.07%; under `CCc1ccc(-c2cc(C(=O)Nn3cnnc3)c3ccccc3n2)cc1`, -19.7%; under `Cc1cc(C)cc(NC(=O)c2ccc([N+](=O)[O-])o2)c1`, -28%.
Take `O=C(CS(=O)c1ccc(C(F)(F)F)cc1[N+](=O)[O-])Oc1ccccc1` (configuration not stated): the “activity change, negative = decreased viability” value was 0.077%.
For `Cc1ccccc1-c1nc(CN2CCC(C(=O)NCCCN3CCCC(C)C3)CC2)c(C)o1` (configuration not stated) the value was -2.83%; for `Cc1cc(C)c2nc3nc(C)cc(C)c3c(N)c2c1`, -9.13%.
Under `Cc1cc(C)c2c(N)c(C(=O)N/N=C/c3ccccc3)sc2n1` stands 12.6%; under `Cc1oc(-c2ccc(Cl)cc2)nc1CN1CCC(C(=O)NCCCN2CCCC(C)C2)CC1` (configuration not stated), -19.6%; under `FC(F)(F)c1cc(CCN2CCNC[C@@H]2Cc2ccccc2)cc(C(F)(F)F)c1`, -94.9%.
For `O=C(N/N=C\c1ccc([N+](=O)[O-])s1)c1cncc(Br)c1` the value was -26.1%; for `C#CCCc1ccccc1/C=[N+](/C)[O-]`, 3.43%.
On to `N#C/C(=C(/O)c1ccc([N+](=O)[O-])o1)c1nc2ccccc2[nH]1`, for which the “activity change, negative = decreased viability” value is -27.3%.
Under `O=C(CCl)N1c2ccccc2SCC1c1ccccc1` (configuration not stated) stands -37%; under `O=C(COc1ccc2c(c1)CCC2)N1CCc2ccccc21`, 8.68%.
Under `O=C(Cn1ncc(Cl)c(Cl)c1=O)N1CCOCC1` stands 38.5%; under `CC(=O)Nc1ccc(S(=O)(=O)NC2=C(N3CCN(C)CC3)C(=O)c3ccccc3C2=O)cc1`, -33.5%.
For `O=C(Nc1cnc2ccccn2c1=O)c1ccc(F)cc1` the value was 4.12%; for `CN(C)c1nc(C=C(C#N)C#N)c(Cl)n1-c1ccc(F)cc1`, -10.1%.
`O=[N+]([O-])c1ccc(/C=N/n2cnc3ccccc32)s1`: the “activity change, negative = decreased viability” value was -23.5%.
For `CC1CCCC(NC(=O)NC(=O)CCl)C1C` (configuration not stated) the value was -12.3%.
Under `Cc1cc(Br)ccc1NC(=O)CNC(=O)Cn1ncc(Cl)c(Cl)c1=O` stands -5.62%.
Under `Cc1ccc(NC(=O)Cn2ncc(Cl)c(Cl)c2=O)cc1S(=O)(=O)N1CCCCC1` stands -14.3%.
Consider `Cn1nnnc1Sc1ncnc2scc(-c3ccc(C#N)cc3)c12`, for which the “activity change, negative = decreased viability” value was 29.3%.
Under `CCN1c2ccccc2NC2N=C(OC)C(c3ccccc3)C21` (configuration not stated) stands -35.9%; under `COCCN(CC(=O)NC1CCCCC1)C(=O)/C=C/C(=O)c1ccc(OC)cc1O`, 10.5%; under `Cc1ccc(-c2c[n+](Cc3ccc(Cl)cc3)c3n2CCC3)cc1`, -3.64%.
For `Cc1[nH]c2ccccc2c1C(=O)CCl`, the “activity change, negative = decreased viability” value is -3.71%.
Under `CC(C)C(CCNC1CCN(C)CC1)c1ccc(Cl)cc1` (configuration not stated) stands -4.07%; under `CCN1CCN(C2=C(NS(=O)(=O)c3ccc(Br)cc3)C(=O)c3ccccc3C2=O)CC1`, -15.8%.
Take `CC1CCC(C(C)C)C(OC(=O)C[n+]2cc(-c3ccc(Cl)cc3)n3c2CCCCC3)C1` (configuration not stated): the “activity change, negative = decreased viability” value is -67.3%.
For `O=C(O)c1cccc(NC(=S)N/N=C/c2ccccn2)c1` the value was -11.9%.
As to `Cc1ccc(C(=O)c2no[n+]([O-])c2C(=O)c2ccc(C)cc2)cc1`, the “activity change, negative = decreased viability” value is -8.72%.
Under `COc1ccc(C(=O)/C=C/C(=O)N(CC(=O)NC2CCCCC2)Cc2ccccc2)c(O)c1` stands -10.6%; under `O=C(Nc1ccc(Cl)c(S(=O)(=O)N2CCOCC2)c1)c1ccc(OCC2CCCO2)cc1` (configuration not stated), -37.8%.
Under `O=C(Nc1ccccc1N1CCOCC1)c1ccc([N+](=O)[O-])s1` stands -14.6%; under `O=C(Nc1nc(-c2ccccn2)cs1)c1ccc(F)c(S(=O)(=O)N2CCOCC2)c1`, -27.2%; under `COc1ccc(/C=C2\SC(=O)N(CCCC(=O)Nc3cc(Cl)ccc3C(=O)O)C2=O)cc1`, 10.5%.
Under `Cn1cccc1-c1cc(C(=O)N/N=C/c2cc(Br)ccc2O)[nH]n1` stands -30%.
